In the supplement of paper PMC9262897, “Low-cost anti-mycobacterial drug discovery using engineered E. coli” (Nature Communications, 2022):
Structures can show the parent of a compound that is named as a salt. ± gives the standard deviation of the averaged measurements.

What was measured:
Assay in all cases: growth (OD600 after 10 h); higher = more growth (less inhibition)
[1] = system: E. coli TESEC Alr+ wild-type control; details: compound 0.1 mM; raw OD600 reference: median of DMSO wells 0.241, cell-free background 0.041
Experimental: (§1)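 TESEC Mtb Alr E. coli, or the Alr+ wild-type control, in 384-well plates with Prestwick library compounds at 0.1 mM and 1% DMSO, across arabinose induction levels of 1E3 to 1E7 nM. Growth is read as OD600 after 10 h at 37 °C in triplicate biological replicates.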

E. coli TESEC Mtb Alr [2] = details: compound 0.1 mM
Experimental: as §1

E. coli TESEC Mtb Asd = details: compound 0.1 mM
Experimental: (§2)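 TESEC E. coli strains in which the native enzyme is deleted and replaced by arabinose-inducible Mtb Asd, DapB, CysH or TrpD, each grown in its selective medium. Strains were screened against the Prestwick library at 0.1 mM and 1% DMSO in 384-well format at low and high arabinose induction. Growth is read as OD600 after 10 h in triplicate.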

E. coli TESEC Mtb DapB = details: compound 0.1 mM
Experimental: as §2

E. coli TESEC Mtb Alr [3] = details: compound 0.1 mM; remark: listed apart in the source
Experimental: (§3)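 TESEC Mtb Alr E. coli (ΔaraC ΔtolC ΔentC Δalr ΔdadX, arabinose-inducible Mtb Alr) or the Alr+ wild-type control strain, grown in defined M9-fructose medium without D-alanine in 96-well plates with Prestwick library compounds at 0.1 mM and 1% DMSO. Low Alr induction is 0.1 µM arabinose and high induction is 10 mM arabinose.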

[4] = system: E. coli TESEC Alr+ wild-type control; details: compound 0.1 mM; raw OD600 reference: median of DMSO wells 0.49, cell-free background 0.052
Experimental: as §3

[5] = arabinose 1000 nM, raw OD600 reference: median of DMSO wells 0.294, cell-free background 0.041
[6] = arabinose 10000 nM, raw OD600 reference: median of DMSO wells 0.264, cell-free background 0.041
[7] = arabinose 100000 nM, raw OD600 reference: median of DMSO wells 0.201, cell-free background 0.041
[8] = arabinose 1000000 nM, raw OD600 reference: median of DMSO wells 0.193, cell-free background 0.041
[9] = arabinose 10000000 nM, raw OD600 reference: median of DMSO wells 0.146, cell-free background 0.041
[10] = arabinose induction (level): High, raw OD600 reference: median of DMSO wells 0.331, cell-free background 0.041
[11] = arabinose induction (level): Low, raw OD600 reference: median of DMSO wells 0.417, cell-free background 0.041
[12] = arabinose induction (level): High, raw OD600 reference: median of DMSO wells […], cell-free background 0.041
[13] = arabinose induction (level): Low, raw OD600 reference: median of DMSO wells 0.227, cell-free background 0.041
[14] = arabinose 100 nM, raw OD600 reference: median of DMSO wells 0.413, cell-free background 0.052
[15] = arabinose 10000000 nM, raw OD600 reference: median of DMSO wells […], cell-free background 0.052

| SMILES | growth [1] | growth (E. coli TESEC Mtb Alr [2]; [5]) | growth (E. coli TESEC Mtb Alr [2]; [6]) | growth (E. coli TESEC Mtb Alr [2]; [7]) | growth (E. coli TESEC Mtb Alr [2]; [8]) | growth (E. coli TESEC Mtb Alr [2]; [9]) | growth (E. coli TESEC Mtb Asd; [10]) | growth (E. coli TESEC Mtb Asd; [11]) | growth (E. coli TESEC Mtb DapB; [12]) | growth (E. coli TESEC Mtb DapB; [13]) | growth (E. coli TESEC Mtb Alr [3]; [14]) | growth (E. coli TESEC Mtb Alr [3]; [15]) | growth [4] |
| --- | --- | --- | --- | --- | --- | --- | --- | --- | --- | --- | --- | --- | --- |
| NCCCNCCSP(=O)(O)O [Amifostine] | 0.25 ± 0.0069 | 0.297 ± 0.011 | 0.273 ± 0.0058 | 0.253 ± 0.011 | 0.196 ± 0.013 | 0.145 ± 0.0044 | 0.372 ± 0.057 | 0.431 ± 0.061 | 0.196 ± 0.0064 | 0.209 ± 0.0086 | 0.402 ± 0.011 | 0.352 ± 0.011 | – |
| C[C@@H]1CN([C@H]2CC[C@](C#N)(c3ccc(F)cc3)CC2)CC[C@]1(C(=O)O)c1ccccc1 [Levocabastine hydrochloride] | 0.215 ± 0.0053 | 0.274 ± 0.0041 | 0.271 ± 0.017 | 0.171 ± 0.011 | 0.154 ± 0.0044 | 0.154 ± 0.0047 | 0.212 ± 0.033 | 0.384 ± 0.03 | 0.192 ± 0.0051 | 0.265 ± 0.029 | 0.404 ± 0.017 | 0.321 ± 0.022 | – |
| CCC(=O)O[C@H]1CC[C@H]2[C@@H]3CCC4=CC(=O)CC[C@]4(C)[C@H]3CC[C@]12C [Testosterone propionate] | 0.157 ± 0.016 | 0.145 ± 0.0086 | 0.261 ± 0.0051 | 0.12 ± 0.0075 | 0.107 ± 0.0037 | 0.117 ± 0.015 | 0.336 ± 0.065 | 0.454 ± 0.04 | 0.214 ± 0.0086 | 0.189 ± 0.002 | 0.269 ± 0.18 | 0.148 ± 0.025 | – |
| CC(N)C(O)c1ccccc1 (stereo not drawn) [Phenylpropanolamine hydrochloride] | 0.26 ± 0.0031 | 0.298 ± 0.0047 | 0.254 ± 0.0066 | 0.229 ± 0.045 | 0.19 ± 0.011 | 0.148 ± 0.0054 | 0.399 ± 0.022 | 0.433 ± 0.067 | 0.189 ± 0.009 | 0.226 ± 0.025 | 0.404 ± 0.016 | 0.345 ± 0.015 | – |
| CCCCCC[C@H]1C(=O)O[C@H](C)[C@H](NC(=O)c2cccc(NC=O)c2O)C(=O)O[C@@H](C)[C@@H]1OC(=O)CC(C)C [Antimycin A] | 0.191 ± 0.0077 | 0.203 ± 0.018 | 0.234 ± 0.0026 | 0.249 ± 0.022 | 0.125 ± 0.0067 | 0.159 ± 0.0018 | 0.24 ± 0.017 | 0.316 ± 0.12 | 0.15 ± 0.018 | 0.278 ± 0.058 | 0.363 ± 0.0093 | 0.319 ± 0.02 | 0.428 ± 0.022 |
| CN1C[C@H](CNC(=O)OCc2ccccc2)C[C@@H]2c3cccc4c3c(cn4C)C[C@H]21 [Metergoline] | 0.0409 ± 0.00056 | 0.0429 ± 0.0039 | 0.04017 ± 0.00032 | 0.0428 ± 0.00093 | 0.0401 ± 0.00017 | 0.0432 ± 0.0024 | 0.0522 ± 0.002 | 0.0487 ± 0.0029 | 0.048 ± 0.0011 | 0.0468 ± 0.00083 | 0.278 ± 0.2 | 0.05077 ± 0.00012 | – |
| CN(C)C(=O)Oc1cccc([N+](C)(C)C)c1 [Neostigmine bromide] | 0.256 ± 0.0033 | 0.316 ± 0.0053 | 0.273 ± 0.0057 | 0.225 ± 0.033 | 0.19 ± 0.0043 | 0.168 ± 0.0075 | 0.222 ± 0.028 | 0.331 ± 0.14 | 0.204 ± 0.0094 | 0.232 ± 0.064 | 0.404 ± 0.012 | 0.339 ± 0.011 | 0.563 ± 0.068 |
| COP(=O)(OC)C(O)C(Cl)(Cl)Cl (stereo not drawn) [Trichlorfon] | 0.249 ± 0.0088 | 0.293 ± 0.0065 | 0.248 ± 0.0076 | 0.199 ± 0.015 | 0.181 ± 0.0066 | 0.146 ± 0.0059 | 0.348 ± 0.072 | 0.363 ± 0.079 | 0.208 ± 0.028 | 0.272 ± 0.071 | 0.412 ± 0.012 | 0.257 ± 0.17 | – |
